# Source: PubChem BioAssay (EPA / NIEHS)
# Activity calls are given as the source filed them. How the source made its calls: active means hit-call score of the fitted dose curve at least 0.9, where 1 is the maximum; inactive means score below 0.9.
# Target: Heat shock factor protein 1 (Homo sapiens) (UniProt Q00613)
# Experiment: ATG_HSE_CIS: Attagene CIS-FACTORIAL HepG2 Assay for human Heat Shock Transcription Factor 1 (HSE) (AID 2282953)
# Conditions: HepG2 HSE cis-reporter, Attagene RNA transcription; actives raise or lower the signal
# Protocol: ATG_CIS is a cell-based, multiplexed-readout assay that uses HepG2, a human liver cell line, with measurements taken at 24 hours after chemical dosing in a 24-well plate.ATG_HSE_CIS is one of 52 assay component(s) measured or calculated from the ATG_CIS assay. It is designed to make measurements of mRNA induction, a form of inducible reporter, as detected with fluorescence intensity signals by Reverse transcription polymerase chain reaction (RT-PCR) and Capillary electrophoresis technology.Data from the assay component ATG_HSE_CIS was analyzed into 1 assay endpoint. This assay endpoint, ATG_HSE_CIS, was analyzed with bidirectional fitting relative to DMSO as the negative control and baseline of activity. Using a type of inducible reporter, measures of mRNA for gain or loss-of-signal activity can be used to understand the reporter gene at the transcription factor-level as they relate to the gene HSF1. Furthermore, this assay endpoint can be referred to as a primary readout, because this assay has produced multiple assay endpoints where this one serves a reporter gene function. To generalize the intended target to other relatable targets, this assay endpoint is annotated to the dna binding intended target family, where the subfamily is heat shock protein.
# Human liver HepG2 cells are transiently transfected with multiple reporter transcription units (MRTUs) in 6-well plates using FuGene 6 reagent (Roche; 3 ml FuGene/1 mg DNA). The MRTU constructs are regulated by a cis-regulating element (promoter). […] A major difference between the CIS and TRANS system is that in CIS activities of endogenous TFs are measured, whereas the TRANS assay evaluates changes in activities of exogenous, chimeric NR-Gal4 proteins. […] At the end of 24 hour incubation, total RNA was isolated using TriZol reagent (Invitrogen). The isolated RNA is then reverse-transcribed using oligo(dT) primer and Mo-MLV reverse transcriptase (Invitrogen) with DNAse I (Ambion) treatment for 30 min. The one-tenth of the produced cDNA was amplified by PCR using Taq DNA polymerase (Invitrogen) and two reporter sequence-specific primers. The PCR products were fluorescently labeled by primer extension with 6-arboxyfluorescein (6-FAM) 5'-labeled reporter sequence-specific primer (2 min at 95 C, 20 s at 68 C and 10 min at 72 C) and these products were digested with 5U of HpaI (New England Biolabs) for 2h at 37 C. The fragments were purified using Qiaquick PCR columns (Qiagen), analyzed on an ABI 3130xL genetic analyzer (Applied Biosystems) with peak positions identified by using a set of X-rhodamine (ROX)-labeled MapMarker1000 molecular weight standards (BioVentures). The raw capillary electrophoresis data was processed using Attagraph software (Attagene).
# Heat shock factor protein 1 (Homo sapiens), sequence (Q00613 whole entry, looked up): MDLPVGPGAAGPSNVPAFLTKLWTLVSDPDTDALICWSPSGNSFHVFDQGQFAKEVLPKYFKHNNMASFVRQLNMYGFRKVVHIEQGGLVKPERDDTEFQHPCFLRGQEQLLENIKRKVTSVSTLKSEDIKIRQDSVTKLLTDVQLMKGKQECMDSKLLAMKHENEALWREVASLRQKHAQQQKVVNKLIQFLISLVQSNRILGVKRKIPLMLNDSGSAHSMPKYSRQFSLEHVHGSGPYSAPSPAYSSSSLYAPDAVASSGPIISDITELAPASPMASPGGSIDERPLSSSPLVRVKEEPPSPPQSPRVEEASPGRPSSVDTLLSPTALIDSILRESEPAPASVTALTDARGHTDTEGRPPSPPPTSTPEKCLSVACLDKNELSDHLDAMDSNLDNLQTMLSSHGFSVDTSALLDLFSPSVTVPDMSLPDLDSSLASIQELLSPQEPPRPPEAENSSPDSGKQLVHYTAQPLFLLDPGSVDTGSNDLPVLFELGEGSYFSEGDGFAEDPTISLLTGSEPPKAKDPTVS
SMILES,AC50,outcome
CC1=Nc2ccc3ccccc3c2C1(C)C,147 µM (active),
N#[N+]c1ccc2c(S(=O)(=O)[O-])cccc2c1O,,inactive
O=C(c1ccc(O)cc1)c1ccc(O)cc1O,,inactive
CCCCCCCCCCCCCCCCCC#N,,inactive
CC=CC(=O)N(CC)c1ccccc1C,,inactive
CCOc1ccc(N)c([N+](=O)[O-])c1,,inactive
[Cl][Bi]([Cl])([c]1ccccc1)([c]1ccccc1)[c]1ccccc1,5.52 µM (active),
O=C(Oc1ccccc1)c1ccc2ccccc2c1O,66.2 µM (active),
NC(=O)C1CO1 (stereo not given),,inactive
O=C1OC(=O)c2cc(Oc3ccc4c(c3)C(=O)OC4=O)ccc21,,inactive
CC1(C)S[C@@H]2[C@H](NC(=O)COc3ccccc3)C(=O)N2[C@H]1C(=O)O,,inactive
O=c1cc[nH]c(=S)[nH]1,,inactive
CC(C)=CC1CC(C)CCO1 (stereo not given),,inactive
COc1cc(NC(=O)CC(C)=O)c(OC)cc1Cl,,inactive
O=C(c1ccccc1)c1ccc(O)c(O)c1O,,inactive
O=C(c1ccccc1)C1CCC1,,inactive
c1ccc2c(c1)ccc1cc3c(ccc4ccccc43)cc12,,inactive
O=C(O)c1ccccc1Nc1cccc(C(F)(F)F)c1,,inactive
CCCCCCCCO[C@@H]1O[C@H](CO)[C@@H](O)[C@H](O)[C@H]1O,,inactive
O=C(Cl)c1cc(C(=O)Cl)cc(C(=O)Cl)c1,100 µM (active),

SMILES,AC50,outcome
CC(C)CC(O)Cc1ccccc1 (stereo not given),,inactive
CC(=O)OCCC1CCCCC1,,inactive
CN(C)c1ccc(C(=N)c2ccc(N(C)C)cc2)cc1,29.4 µM (active),
CNC(=S)NN,,inactive
Nc1ccc(Cl)cc1Cl,,inactive
C=C1[C@H]2CC[C@@H]3[C@H]2C(C)(C)CCC[C@]13C,,inactive
C=CC(=O)OCCC(=O)O,,inactive
O=C1Nc2ccccc2C1(c1ccc(O)cc1)c1ccc(O)cc1,163 µM (active),
OC1OCCOC1O (stereo not given),,inactive
Clc1nc2ccccc2s1,,inactive
FC(F)(F)C(=NOCC1OCCO1)c1ccc(Cl)cc1,,inactive
CC(C)c1ccc(C=O)cc1,,inactive
CCCCNc1ccc(NCCCC)c2c1C(=O)c1ccccc1C2=O,,inactive
OCCCS,,inactive
CC=CCO,,inactive
CCCCCC(C)O (stereo not given),,inactive
CO[Si](CCC1CCC2OC2C1)(OC)OC (stereo not given),,inactive
CCOC(=O)CC,,inactive
CC(C)c1ccc(C#N)cc1,,inactive
CC(=O)c1ccc[nH]1,,inactive
